From PubChem BioAssay (Tox21)
Several values for one entry are separate records, joined by “and”; a condition that tells them apart may be missing. Identical values can stand only once. Records with an inconclusive call do not appear. A structure can be active in one record and inactive in another. Activity calls are given as the source filed them. The call rests on the fitted dose curve; in most records, active means well fitted curve in the direction sought with a large enough effect in the repeat runs; inconclusive means weak or mixed curves; inactive means no such curve, though single readings can be large; an effect the other way counts as inactive or inconclusive.

Experiments:
[1] = A CellTox Green Cytotoxicity Assay to monitor cytotoxicity in HepG2 cells - 32 hour (AID 1224883); conditions: CellTox Green fluorescence; series mostly up to 76.8 µM; further: nearly all actives have a fitted effect of over 50% in size; further: potency means the concentration at half of the fitted maximal effect
How it was run: (§1)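 Fluorescent DNA-binding dye, 600 HepG2 cells/well, 5 h preincubation then compound in DMSO; same plates read at 0–40 h, 37 C.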

[2] = A CellTox Green Cytotoxicity Assay to monitor cytotoxicity in HEK293 cells - 8 hour (AID 1224884); conditions: CellTox Green fluorescence; series mostly up to 76.8 µM; further: nearly all actives have a fitted effect of over 35% in size; further: potency means the concentration at half of the fitted maximal effect
How it was run: (§2)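 Homogeneous no-lysis format: HEK293 cell suspension mixed with CellTox Green reagent, seeded, incubated 5 h at 37 C/5% CO2, then dosed by pintool with compound in DMSO.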

[3] = qHTS RealTime-Glo MT Cell Viability Assay in HepG2 cells - 16 hour (AID 1224885); conditions: RealTime-Glo luminescence; series mostly up to 76.8 µM; further: nearly all actives have a fitted effect of over 50% in size; further: potency means the concentration at half of the fitted maximal effect
How it was run: (§3)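 Tox21 10K library screened in qHTS format on HepG2 cells carrying RealTime-Glo reagents. Compounds were added after a 5 h preincubation, and the luminescent signal from continuous culture was measured repeatedly during 40 h treatment.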

[4] = qHTS RealTime-Glo MT Cell Viability Assay in HEK293 cells - 24 hour (AID 1224886); conditions: RealTime-Glo luminescence; series mostly up to 76.8 µM; further: nearly all actives have a fitted effect of over 50% in size; further: potency means the concentration at half of the fitted maximal effect
How it was run: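 Luminescence generated by NanoLuc from substrate produced by living HEK293 cells served as the viability signal. Each value reflects the reading at its stated time point during continuous 40 h compound exposure at 37 C.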

[5] = qHTS RealTime-Glo MT Cell Viability Assay in HEK293 cells - 8 hour (AID 1224887); conditions: RealTime-Glo luminescence; series mostly up to 76.8 µM; further: nearly all actives have a fitted effect of over 50% in size; further: potency means the concentration at half of the fitted maximal effect
How it was run: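 Measured as luminescence from the same continuously cultured HEK293 wells at successive time points (0, 8, 16, 24, 32, 40 h) after compound addition. Reagent present from seeding; dosing at 5 h; incubation 37 C.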

[6] = A CellTox Green Cytotoxicity Assay to monitor cytotoxicity in HepG2 cells - 8 hour (AID 1224890); conditions: CellTox Green fluorescence; series mostly up to 76.8 µM; further: nearly all actives have a fitted effect of over 45% in size; further: potency means the concentration at half of the fitted maximal effect
How it was run: as §1

[7] = qHTS assay to identify small molecule antagonists of the estrogen receptor alpha (ER-alpha) signaling pathway using the BG1 cell line in the presence of 0.1 nM 17-beta-estradiol - cell viability counter screen (AID 1259241); conditions: VM7Luc4E2 (BG1) viability, CellTiter-Fluor protease, 22 h, 0.1 nM estradiol agonist added; series mostly up to 92.4 µM; further: nearly all actives have a fitted effect of over 40% in size; further: potency means the concentration at half of the fitted maximal effect
How it was run: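 Following 5 days in phenol red-free medium with charcoal-stripped serum, VM7Luc4E2 cells received test compounds alongside 0.1 nM 17beta-estradiol (final) at 37C for 22 hr. Live cells were then quantified via protease-substrate fluorescence.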

[8] = qHTS assay to identify small molecule antagonists of the androgen receptor (AR) signaling pathway using the MDA cell line in the presence of 0.5 nM R1881 - cell viability counter screen (AID 1259242); conditions: MDA-kb2 viability, CellTiter-Fluor protease fluorescence, 16 h; series mostly up to 92.4 µM; further: nearly all actives have a fitted effect of over 45% in size; further: potency means the concentration at half of the fitted maximal effect
How it was run: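 Human breast carcinoma MDA-kb2 cells, cultured without CO2, receive compounds alongside 0.5 nM (final) R1881 agonist. After 16 hr at 37C, viability is taken as live-cell protease signal.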

[9] = A CellTox Green Cytotoxicity Assay to monitor cytotoxicity in HEK293 cells - 16 hour (AID 1224888); conditions: CellTox Green fluorescence; series mostly up to 76.8 µM; further: nearly all actives have a fitted effect of over 35% in size; further: potency means the concentration at half of the fitted maximal effect
How it was run: as §2

[10] = qHTS RealTime-Glo MT Cell Viability Assay in HepG2 cells - 0 hour (AID 1224889); conditions: RealTime-Glo luminescence; series mostly up to 76.8 µM; further: nearly all actives have a fitted effect of over 50% in size
How it was run: as §3

Measured: Potency

Cc1cncc(C)c1
not listed: [9] | [10]
inactive: all other assays above

Cc1cn[nH]c1
not listed: [5] | [10]
inactive: all other assays above

O=Cc1ccc(F)cc1
not listed: [5]
inactive: all other assays above

C/C=C/CO
not listed: [5]
inactive: all other assays above

O=CC1CC1
not listed: [5] | [10]
inactive: all other assays above

CCCCCCCCCCCCCCNCCO
inactive: [7] | [8]
active: [1] 7.56 µM | [2] 21.3 µM | [3] 19 µM | [4] 15.1 µM | [9] 21.3 µM

O=C(Nc1ccc(Cl)c(Cl)c1)c1cc(Cl)cc(Cl)c1O
active: [1] 11 µM | [4] 4.9 µM
inactive: [2] | [3] | [5] | [6]

CCCCCCCC/C=C/CCCOC(C)=O
not listed: [5] | [6] | [10]
inactive: all other assays above

Cn1cnc2ncnc(N)c21
not listed: [5]
inactive: all other assays above

Brc1ccccc1-c1ccccc1
active: [1] 46.3 µM
not listed: [5] | [6] | [9]
inactive: all other assays above

Clc1nc2ccccc2s1
not listed: [9]
inactive: all other assays above

CCCCCCCCCC(=O)N(C)C
not listed: [9]
inactive: all other assays above

CCCCCCCCCCCCCCCC
not listed: [9]
inactive: all other assays above

CC1=C(/C=C/C(C)=C/C=C/C(C)=C/C(=O)Nc2ccc(O)cc2)C(C)(C)CCC1
active: [1] 50.2 µM and 26.8 µM | [4] 893 nM and 338 nM | [7] 55.9 µM and 11.9 µM | [8] 23.7 µM
inactive: [2] | [9] | [10] | [6]
inactive and 26.8 µM (active): [3]

O=C1NCCN1CCN1CCC(c2cn(-c3ccc(F)cc3)c3ccc(Cl)cc23)CC1
active: [1] 26.8 µM | [3] 23.9 µM | [4] 21.3 µM
inactive: [2] | [10]

C[Si](C)O[Si](C)C
not listed: [5] | [9]
inactive: all other assays above

O=C1c2c(O)ccc([N+](=O)[O-])c2C(=O)c2c([N+](=O)[O-])ccc(O)c21
active: [3] 24.3 µM | [4] 19.3 µM | [7] 30.4 µM | [8] 27.1 µM
inactive: [1] | [2] | [9] | [6]

CC1CCCNC1 (stereo unspecified)
not listed: [9]
inactive: all other assays above

Cc1cccc(C)n1
not listed: [9]
inactive: all other assays above

CC(C)N=C(N)/N=C(\N)Nc1ccc(Cl)cc1
active: [1] 26.8 µM | [4] 23.9 µM
not listed: [5]
inactive: all other assays above

CC(COC(=O)c1ccccc1)OC(=O)c1ccccc1 (stereo unspecified)
not listed: [5]
inactive: all other assays above

OCCC(O)CO (stereo unspecified)
not listed: [5] | [6] | [10]
inactive: all other assays above

O=C1c2c(O)ccc(O)c2C(=O)c2c(NCCNCCO)ccc(NCCNCCO)c21
inactive: [1] | [2] | [9] | [10]
active: [3] 19 µM | [4] 0.0601 µM | [8] 21.1 µM

Cc1cccc(Br)c1
not listed: [9] | [10]
inactive: all other assays above

COc1ccc(C#N)cc1
not listed: [5]
inactive: all other assays above

CC(C)c1ccc(O)c(C(C)C)c1
active: [1] 27.5 µM | [6] 43.6 µM
not listed: [5] | [9]
inactive: all other assays above

COc1ccccc1OCCNCC(O)COc1cccc2[nH]c3ccccc3c12 (stereo unspecified)
active: [1] 23.9 µM | [3] 23.9 µM | [4] 10.7 µM
inactive: [2] | [9] | [10] | [6]

CC(C)(C)c1n[nH]c(=O)n(N)c1=O
not listed: [6] | [9]
inactive: all other assays above

CC(C)(C)CC(C)(C)c1ccccc1O
inactive: [3] | [10] | [7] | [8]
active: [1] 27.7 µM | [2] 39.1 µM | [5] 34.9 µM | [9] 39.1 µM

CCN(CC)c1cccc(C)c1
not listed: [3] | [6]
inactive: all other assays above

C[C@@H]1CC[C@H]2C(C)(C)[C@H]3C[C@@]12CC[C@@]3(C)O
active: [1] 54.9 µM | [2] 43.6 µM | [9] 43.6 µM
not listed: [4] | [5]
inactive: all other assays above

CCN(CC)CCCN(c1ccccc1)C1Cc2ccccc2C1
active: [1] 23.9 µM
not listed: [4]
inactive: all other assays above

OCCCS
not listed: [3]
inactive: all other assays above

Nc1cc(Cl)c([N+](=O)[O-])cc1O
inactive: [1] | [2] | [3] | [9] | [10] | [6]

C=CC(=O)OCCC#N
not listed: [4]
inactive: all other assays above

CC(=O)C=O
not listed: [3]
inactive: all other assays above

Clc1ccc(C(c2ccccc2Cl)C(Cl)Cl)cc1 (stereo unspecified)
38.9 µM (active) and inactive: [4]
not listed: [3]
inactive: all other assays above

CCCCCCCC/C=C\CCCCCCCC(=O)OCCOC(=O)CCCCCCC/C=C\CCCCCCCC
active: [5] 20.2 µM
not listed: [3]
inactive: all other assays above

Nc1ncnc2c1ncn2[C@@H]1O[C@H](COP(=O)(O)O)[C@@H](O)[C@H]1O
not listed: [3] | [10]
inactive: all other assays above

Clc1cc(Cl)c(-c2c(Cl)c(Cl)cc(Cl)c2Cl)cc1Cl
not listed: [4] | [9] | [10]
inactive: all other assays above

CCCCOC(=O)C(C)CC (stereo unspecified)
not listed: [3] | [7] | [10]
inactive: all other assays above
